Compound activity (PubChem BioAssay)
CHO-K1 Ca ag – M1 agonist counterscreen hit in parental CHO-K1 cells; Fluo-8 calcium fluorescence; scaled to maximal ATP response, vehicle zero; activation, % at 3 µM; hit rate 0.48% among 360,000; in the data active = activation above about 15%;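 note: untransfected CHO-K1 host cells lacking M1 receptor as counterscreen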
M1 ag – human M1 muscarinic receptor agonism; P11229; activation, % at 3 µM; hit rate 0.33% among 360,000; AID 588814; CHO-K1 hM1, Fluo-8 calcium fluorescence, agonist mode; 0% DMSO, 100% acetylcholine EC100;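 active = activation above the run's mean compound activation plus 3 SD, cut at about 16% in these data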;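 note: peak over basal fluorescence ratio within a 140 s kinetic read after compound addition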
Target sequence (P11229 whole entry, looked up): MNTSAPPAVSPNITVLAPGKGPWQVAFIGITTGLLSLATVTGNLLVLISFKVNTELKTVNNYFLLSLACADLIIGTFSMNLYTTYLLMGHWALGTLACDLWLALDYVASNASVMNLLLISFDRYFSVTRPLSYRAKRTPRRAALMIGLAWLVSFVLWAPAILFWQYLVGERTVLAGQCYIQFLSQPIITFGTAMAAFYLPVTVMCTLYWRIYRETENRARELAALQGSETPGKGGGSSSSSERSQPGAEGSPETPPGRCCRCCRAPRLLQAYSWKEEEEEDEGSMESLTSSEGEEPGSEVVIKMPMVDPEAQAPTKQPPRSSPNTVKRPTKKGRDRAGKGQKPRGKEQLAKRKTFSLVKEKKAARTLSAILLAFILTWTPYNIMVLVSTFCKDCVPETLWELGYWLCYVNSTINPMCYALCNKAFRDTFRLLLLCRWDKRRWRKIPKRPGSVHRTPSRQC
CHO-K1 Ca PAM – nonselective activator or artifact in parental CHO-K1 calcium assay; hit rate 0.02% among 360,000; activation, % at 3 µM; ATP EC20, Fluo-8 calcium fluorescence; 0% at ATP EC20, 100% at ATP max;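 active = activation above the run cutoff, the mean activation of all test compounds plus 3 SD, cut at about 40% in these data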;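 note: peak over basal fluorescence ratio in a 140 s read after ATP addition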
CHRM1 antagonist – antagonists of human M1 muscarinic receptor. inhibition, % at 3 µM. P11229. AID 588852. hit rate 1.3% among 360,000. CHO-K1 hM1, Fluo-8 calcium fluorescence, ACh EC80 antagonist;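 active = percent inhibition above its own plate's cutoff, namely the mean of that plate's compound wells plus 3 SD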;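 note: peak over basal fluorescence ratio during 140 s after agonist addition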
CHRM1 PAM – potentiates human M1 receptor response to acetylcholine | activation, % at 3 µM | hit rate 0.088% among 360,000 | CHO-K1 hM1, Fluo-8 calcium fluorescence, ACh EC20; 0% = ACh EC20, 100% = maximal ACh; in the data active = activation above about 19%, passing the limit was not always enough
CHO-K1 Ca antag – nonselective inhibitor or artifact in parental CHO-K1 cells | hit rate 0.6% among 360,000 | inhibition, % at 3 µM | AID 602250 | ATP-induced calcium, Fluo-8 fluorescence;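 active = inhibition above a per-plate cutoff, the plate's mean sample inhibition plus 3 SD, cut at about 24% in these data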
Hits are given with their value; – = inactive; · = no result shown. Rows were chosen to be rich in hits. Some 2.3% of all compounds tested hit in one or more screens of this group.

SMILES | CHO-K1 Ca ag | M1 ag | CHO-K1 Ca PAM | CHRM1 antagonist | CHRM1 PAM | CHO-K1 Ca antag
CN1CCCN(C(c2ccccc2)c2ccc(Cl)cc2)CC1 (centres undefined) | – | – | – | 100 | – | –
COc1ccc(Cl)cc1NC(=O)CSc1nnc(C2CC2)n1N | – | – | – | – | – | –
CSc1ccc(CNC(=O)C2(C)CCN2C(C)C)cc1 (centres undefined) | – | – | – | – | – | –
CCN=C1SC(CC(=O)Nc2ccc3c(c2)OCO3)C(=O)N1CC (centres undefined) | – | – | – | 28 | – | –
CC(C)[C@H](NS(=O)(=O)c1ccccc1)C(=O)OCC(=O)NC(=O)NC1CCCCC1 | – | – | – | – | – | –
Clc1ccc(C2=Nn3c(nnc3-c3cccnc3)SC2)s1 | – | – | – | – | – | 27
Cc1ccc(CNC2CCCCC2)s1 | – | – | – | – | – | –
O=C(O)c1ccc(-c2nc3ccccc3s2)o1 | – | – | – | – | – | –
O=C(CCCc1nc2ccccc2s1)NNC(=O)CCN1CCN(Cc2ccccc2)CC1 | – | 17 | – | – | – | –
COCCN=c1scc(-c2cc(OC)ccc2OC)n1/N=C/c1c[nH]c2ccccc12 | – | 16.0 | – | – | – | –
CCC(C)(C(=O)NC1CCCC1)N(Cc1cccs1)C(=O)c1ccc2c(c1)OCO2 (centres undefined) | 16.0 | – | – | – | – | –
CN(C)CCN(C(=O)c1cccc2ccccc12)c1nc2cc3c(cc2s1)OCO3 | – | – | – | 47 | – | –
FC(F)(F)c1cnc(NNC(=S)Nc2ccccc2Cl)c(Cl)c1 | 16 | – | – | – | – | –
O=C1Nc2ccccc2/C1=N\N=C\C1=C(N2CCOCC2)C(=C\c2ccccc2)/CC1 | – | – | – | 30.2 | – | –
COc1ccc(-n2sc3c(c2=S)-c2cc(OC)ccc2NC3(C)C)cc1 | – | – | – | – | – | –
CCN(C(=O)CN1C(=O)COc2ccc(S(=O)(=O)N3CCCCCC3)cc21)c1cccc(C)c1 | 35 | – | – | – | – | –
CCC(C)NS(=O)(=O)c1ccc(S(=O)(=O)N2CCCC3(CCCCC3)C2)cc1 (centres undefined) | – | – | – | 35.7 | – | –
Cc1noc(C)c1CSCC(=O)N1CCN(c2ccc([N+](=O)[O-])cc2)CC1 | – | – | – | 57.5 | – | –
CC(=O)Nc1ccc(NC(=O)C(C)OC(=O)CC2CCCC2)cc1 (centres undefined) | – | – | – | – | – | –
COc1ccccc1N(CC(=O)N1CCN(Cc2ccccc2)CC1)S(=O)(=O)c1ccccc1 | – | – | – | – | – | –
OCC1CCCCN1CC(O)COC(c1ccc(F)cc1)c1ccc(F)cc1 (centres undefined) | – | – | – | – | – | –
CCN1CCN(Cc2ccc(NC(=O)CC3Oc4ccc(C)cc4NC3=O)cc2)CC1 (centres undefined) | – | – | – | 40.4 | – | –
CN=C1N(C)C[C@@H]2[C@@H]3C(=O)N(C)C(=O)[C@@H]3[C@](C)(C(=O)OC)N12 | – | – | – | – | – | –
O=[N+]([O-])c1ccc(OCC(O)CN(C2CCCCC2)C2CCCCC2)cc1 (centres undefined) | – | – | – | – | – | –
Cc1csc(Nc2nc(N)c(C(=O)Nc3cc(Cl)ccc3F)o2)n1 | – | – | – | – | – | –
SMILES | CHO-K1 Ca ag | M1 ag | CHO-K1 Ca PAM | CHRM1 antagonist | CHRM1 PAM | CHO-K1 Ca antag
O=[N+]([O-])c1cc(-n2cnnn2)ccc1N1CCC(Cc2ccccc2)CC1 | – | – | – | – | – | 25
N#Cc1ccsc1NC(=O)c1ccc(Cl)c([N+](=O)[O-])c1 | 19 | – | – | – | – | –
c1ccc(COc2ccc(OCCCN3CCCC3)cc2)cc1 | – | – | – | 45.5 | – | –
CN(C)CCCN1c2ccc(O)cc2Sc2ccc(Cl)cc21 | – | – | – | 99.8 | – | –
COc1cc(/C=N/NC(=O)c2ccc(CN3c4cccc5cccc(c45)S3(=O)=O)cc2)cc(OC)c1O | – | – | – | – | – | –
CCCCC(=O)Oc1c(S(=O)(=O)c2ccccc2)c(C)nn1C(C)(C)C | – | – | – | – | – | –
Cc1cc(C)cc(NC(=S)N2CCN(C(=O)c3ccco3)CC2)c1 | – | – | – | – | – | 25
CN1[C@@H](Cc2ccccc2)COc2cc(N3CCSCC3)ccc2S1(=O)=O | – | · | – | · | · | –
O=C(NCc1ccccc1)c1cc(C2CCCCN2S(=O)(=O)c2cccs2)on1 (centres undefined) | – | – | – | – | – | –
